{"source": "PubChem BioAssay", "data": [{"tested_on": "Fibrinogen (Alexa647-labelled)", "experiment": "Alexa647-fibrinogen binding to printed small molecules – biochemical, small-molecule microarray, 635/667 nm fluorescence, artefact control for SMM control-protein annotation, profiling panel (AID 1131);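 further: z-score merges 667 nm fluorescence with per-spot signal-to-noise over triplicate slides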", "conditions": "fibrinogen-A647 binding fluorescence, higher = more signal", "values": [{"smiles": "O=C1O[C@H](c2ccccc2)[C@H](c2ccccc2)N2[C@H]1[C@@H](C(=O)Nc1nc3ccccc3s1)[C@]1(C(=O)Nc3ccc(C#CCCO)cc31)[C@H]2c1ccc(OCCO)cc1", "composite z-score": 0.9}, {"smiles": "C=CCOC(=O)[C@H]1[C@@H]2C(=O)O[C@@H](c3ccccc3)[C@@H](c3ccccc3)N2[C@@H](c2ccc(OCCOC(=O)[C@@H]3C[C@@H]4C(=O)N[C@@H](CCCC[N+](C)(C)C)C(=O)N4[C@@H]3c3ccc(O)cc3)cc2)[C@]12C(=O)Nc1ccccc12", "composite z-score": 0.583}, {"smiles": "COCCCN1C(=O)[C@@]2(Cc3ccccc31)c1ccccc1C(=O)N(Cc1ccccc1C(F)(F)F)[C@H]2c1ccc(CO)cc1", "composite z-score": -0.371}, {"smiles": "COc1cc2c(cc1OC)CN(C(=O)[C@@H]1[C@H]3C(=O)O[C@H](c4ccccc4)[C@H](c4ccccc4)N3[C@H](c3ccc(O)cc3)[C@@]13C(=O)Nc1ccc(C#CC4(O)CCCCCC4)cc13)CC2", "composite z-score": 0.924}, {"smiles": "COCCOC(=O)N1C(=O)[C@@]2(c3ccccc31)[C@H](c1ccccc1OCCO)N1[C@H](c3ccccc3)[C@H](c3ccccc3)OC(=O)[C@H]1[C@@H]2C(=O)Nc1nc2ccccc2s1", "composite z-score": 0.994}, {"smiles": "C=C[C@H](COC(C)=O)N(C(=O)OC(C)(C)C)S(=O)(=O)c1ccc(Br)cc1", "composite z-score": -0.296}, {"smiles": "COc1cc(CO)cc(I)c1O[C@H]1C=C(C(=O)NCCO)C[C@@H](N(CCN2CCOCC2)C(=O)C2CCOC2)[C@@H]1O", "note": "(some centres undefined)", "composite z-score": 0.651}, {"smiles": "COC(=O)[C@@]1(Cc2ccc(F)cc2)[C@H]2c3cc(C(=O)N4CCCC4)n(Cc4ccc(C)o4)c3C[C@H]2CN1C(=O)c1ccccc1", "composite z-score": 0.952}, {"smiles": "C=CCN1C(=O)[C@]2(O[C@H](CCO)[C@@H]([Si](C)(C)c3ccc(OC)cc3)[C@@H]2C)c2cc(N3C(=O)c4cccc5cccc3c45)ccc21", "composite z-score": 0.541}, {"smiles": "C=CCN1C(=O)[C@]2(O[C@H](CCO)[C@@H]([Si](C)(C)c3ccc(OC)cc3)[C@@H]2C)c2cc(N3CCCCC3=O)ccc21", "composite z-score": 0.799}, {"smiles": "CN1C(=O)C2C=CC(C(O)c3ccc(-c4ccccc4)s3)N(N(c3ccccc3)c3ccccc3)C2C1=O", "note": "(centres undefined)", "composite z-score": 0.528}, {"smiles": "COc1cc(OC)c(C(O)C2C=CC3C(=O)NC(=O)C3N2Nc2ccc(Cl)cc2Cl)cc1Br", "note": "(centres undefined)", "composite z-score": 0.786}, {"smiles": "CCOC(=O)C[C@H]1[C@H](OC(=O)c2cc3ccccc3oc2=O)[C@@H](NC(=O)Cc2ccc(OC)cc2)c2cc(OCCCO)ccc2N1C(=O)c1ccccc1", "composite z-score": 0.367}, {"smiles": "COc1ccc(C(O)C2C=CC3C(=O)N(c4ccccc4)C(=O)C3N2Nc2ccccc2F)cc1OCc1ccccc1", "note": "(centres undefined)", "composite z-score": 0.991}, {"smiles": "CN1C(=O)C2C=CC(C(O)Cc3ccccc3)N(Nc3ccccc3)C2C1=O", "note": "(centres undefined)", "composite z-score": 0.944}, {"smiles": "O=C1O[C@H](c2ccccc2)[C@H](c2ccccc2)N2[C@H]1[C@@H](C(=O)Nc1nc3ccccc3s1)[C@]1(C(=O)Nc3ccc(C#CC4(O)CCCCCC4)cc31)[C@H]2c1ccc(OCCO)cc1", "composite z-score": 0.976}, {"smiles": "C[N+](C)(C)CCCC[C@@H]1NC(=O)[C@@H]2C[C@H](C(=O)NCCCCCN)[C@H](c3cccc(OCCO)c3)N2C1=O", "composite z-score": 0.978}, {"smiles": "CCCCCCC#C[Si](O[C@H](c1ccccc1)c1cn([C@H](CO)Cc2ccccc2)nn1)(C(C)C)C(C)C", "composite z-score": -1.29}, {"smiles": "COC(=O)[C@@]1(Cc2ccc(F)cc2)[C@@H]2[C@@H](CC(=O)[C@H]2CC(=O)C(=O)N(C)C)CN1C(=O)c1ccccc1", "composite z-score": 1.01}, {"smiles": "C#CCN(CC=C(C)C)[C@H](CO)c1ccccc1", "composite z-score": -0.0376}, {"smiles": "CCc1oc(CC[C@@H](CO)NC(=O)NCCn2cc(C3(O)CCCCC3)nn2)c(C(=O)OC)c1C(=O)OC", "composite z-score": 0.685}, {"smiles": "C#CCN(Cc1ccccc1Br)C(/C=C/c1ccccc1)CO", "note": "(centres undefined)", "composite z-score": -0.171}, {"smiles": "C#CCNC(=O)[C@H](Cc1ccccc1)NC(=O)CCC(=O)O", "composite z-score": -1.74}, {"smiles": "C[C@@]1([C@@H](NC(=O)c2ccccc2)c2ccc(-c3ccccc3)cc2)C[C@H]1C1CCCCC1", "composite z-score": -0.695}, {"smiles": "CC(C)C(=C=CC[C@@H](O)c1ccccc1OCCO)CCO", "composite z-score": 0.442}, {"smiles": "O=C(c1ccccc1)N1Cc2ccccc2[C@@H]2OC(c3ccc(OCCCO)cc3)=N[C@]2(Cc2ccccc2)C1=O", "composite z-score": 0.924}, {"smiles": "CC(C)C(CO)N1C(=O)[C@@H]2[C@H]3C(=O)OCC=C[C@H]3OC23C=CCN(C(C)C)C(=O)[C@@H]13", "note": "(some centres undefined)", "composite z-score": -0.841}, {"smiles": "CN(C)C(=O)[C@@]1(Cc2ccccc2)N=C(c2ccc(OCCCO)cc2)O[C@H]1c1ccccc1N=[N+]=[N-]", "composite z-score": 1.01}, {"smiles": "C=C/C=C/[C@H]1C(=C)CN([C@@H](Cc2ccccc2)C(=O)OC)[C@@H]1[C@H](O)Cc1ccccc1", "composite z-score": -0.108}]}]}
